Screening results as filed in PubChem BioAssay.
In the library only some 2.1% were active in any assay of this set; here they are far more common.
eIF4H inh – inhibitors of RNA binding by human eIF4H; eIF4H fluorescence polarization binding assay; inhibition, % at 35 µM; 290,000 tested, 0.94% active; AID 2012;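 note: calls also rest on retests at 20 µM and on dose response follow-up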
PABP polyA inh – blocks human PABP binding to poly(A) RNA; 290,000 tested, 1% active; fluorescence polarization; inhibition, % at 35 µM; AID 2014; P11940;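 note: calls also rest on retests at 20 µM and on dose response follow-up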
Target sequence (P11940 whole entry, looked up): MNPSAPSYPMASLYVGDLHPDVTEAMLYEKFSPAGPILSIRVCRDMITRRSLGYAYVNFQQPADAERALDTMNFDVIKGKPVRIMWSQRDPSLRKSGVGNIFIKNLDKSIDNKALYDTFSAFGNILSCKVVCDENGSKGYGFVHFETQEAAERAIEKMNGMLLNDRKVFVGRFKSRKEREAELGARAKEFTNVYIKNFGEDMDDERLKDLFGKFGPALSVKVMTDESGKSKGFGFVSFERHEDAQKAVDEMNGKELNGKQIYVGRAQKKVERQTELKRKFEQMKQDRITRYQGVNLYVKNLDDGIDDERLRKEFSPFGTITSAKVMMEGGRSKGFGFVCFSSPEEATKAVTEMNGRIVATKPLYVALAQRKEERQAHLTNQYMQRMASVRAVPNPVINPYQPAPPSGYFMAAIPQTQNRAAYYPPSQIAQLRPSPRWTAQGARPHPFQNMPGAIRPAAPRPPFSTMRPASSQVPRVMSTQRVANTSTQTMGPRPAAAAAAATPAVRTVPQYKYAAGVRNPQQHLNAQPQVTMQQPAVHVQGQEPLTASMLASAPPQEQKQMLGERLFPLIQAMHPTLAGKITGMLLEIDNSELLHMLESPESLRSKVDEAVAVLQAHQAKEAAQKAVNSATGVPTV
MLLE-PAM2 inh – blocks PAM2 peptide binding to the PABP1 MLLE domain; inhibition, % at 20 µM; AID 588489; 360,000 tested, 0.36% active; GST-MLLE / FITC-PAM2 fluorescence polarization; P11940; in the data active = inhibition above about 35%, passing the limit was not always enough;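 note: plate controls were DMSO wells with GST-MLLE for no effect and wells lacking GST-MLLE protein for full effect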
CendR NRP1 mod – NRP-1/CendR interaction modulation; FAM-RPARPAR peptide binding to NRP-1, fluorescence polarization; 360,000 tested, 0.85% active; O14786; inhibition, % at 25 µM;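 active = inhibition or corrected inhibition above about 18%, plus a signal ratio from 0.5 to 1.5, limit read from the data, passing the limit was not always enough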
The depositor's hits bear a star; ? = inconclusive; nt = no result given; + = active, no number. Unless noted, the rule behind the calls is not given here.

SMILES	eIF4H inh	PABP polyA inh	MLLE-PAM2 inh	CendR NRP1 mod
O=C(NC(Cc1ccccc1)C(=O)O)/C(=C\c1ccco1)NC(=O)c1ccccc1 (stereo unspecified)	90.9*	+	7.2	-72.9
Cc1ccc(CC(=O)NNC(=O)c2ccncc2)cc1C	nt	nt	56.8*	4.7
O=C(O)CCC(=O)Nc1ccc2c(c1)Cc1cc(NC(=O)CCC(=O)O)ccc1-2	58.6*	12.2	7.3	1.1
COc1ccc2c(c1OC)C(=O)N1C2SC[C@H]1C(=O)NC1CCCC1 (stereo partly specified)	-10.8	-1.5	41.1*	6.0
COC(C[C@H]1O[C@@H]1[C@H](O)[C@H](C)OCc1ccccc1)OC	nt	nt	-7.7	26.0*
COc1cccc(COC(=O)C(Cc2ccccc2)NC(=O)c2ccco2)c1 (stereo unspecified)	nt	nt	13.7	-14.9
COc1ccc(CCNC(=O)CSc2nnc(-c3ccco3)c(-c3ccco3)n2)cc1OC	84.1*	48.3*	nt	nt
Cc1ccc(S(=O)(=O)N2CCN(C(=O)CNC(=O)c3sc4ccccc4c3Cl)CC2)cc1	nt	nt	-1.2	-173.1
Cc1ccc(C(=O)Oc2coc(CSc3nnc(NC(=O)c4cccs4)s3)cc2=O)cc1	90.1*	2.5*	5.8	-13.4
COc1ccc(NC(=O)C2CCCNC2=O)cc1 (stereo unspecified)	-11.0	-5.1	5.6	-6.3
CC(C)(C)CC(=O)Nc1ccc(-c2nnc3n2CCCCC3)cc1	77.6*	62.5*	3.5	11.0
CCNC(=S)NC(=NCc1cccnc1)Nc1nc(C)cc(C)n1	15.6	18.7	64.7*	9.6
Cc1cc[n+](-c2nc3ccccc3nc2C(=C=[N-])C#N)cc1	69.5*	56.9*	-12.7	-88.8
CC(=O)c1cn(CC(=O)NCC2CCCO2)c2ccccc12 (stereo unspecified)	-11.3	-10.3	6.2	19.7*
CN(Cc1ccccc1)/C(=N/O)c1cccc(Cl)c1	-2.3	-13.1	0.7	4.3
COc1ccc2c(c1)Cc1sc(NC(=O)c3ccco3)nc1-2	14.4	3.3	25.9	7.1
Cc1ccc(N)c([N+](=O)[O-])c1	nt	nt	-2.4	-5.4
COc1ccc(C(C)(C)C)cc1NC(=O)CCc1c(C)noc1C	nt	nt	1.8	28.4*
Cc1ccc(NC2=C(Cl)C(=O)OC2OC(C)C)cc1 (stereo unspecified)	-1.6	?	5.2	10.6
CC(NC(=O)c1ccccc1)C(=O)N/N=C/c1ccco1 (stereo unspecified)	-1.0	3.3	9.9	6.8
O=C(c1ccc2nc[nH]c2c1)N1CCN(c2ncc(C(F)(F)F)cc2Cl)CC1	-3.3	-10.4	-17.5	-4.2
Cc1cc(NC(=O)COC(=O)c2cc(S(=O)(=O)N(C)C)ccc2Cl)no1	nt	nt	5.9	28.8*
CCC(C)Nc1nnnc2c1sc1nc3c(cc12)COC(C)(C)C3 (stereo unspecified)	85.3*	-1.6	-4.8	0.0
O=C(CC(SCCO)c1ccc2c(c1)OCO2)c1cccs1 (stereo unspecified)	5.6	4.2	43.4*	2.7
CCC(C)NC(=O)C1(O)c2cc(Br)ccc2NC(=O)N1c1cccc(OC)c1 (stereo unspecified)	10.5	-8.8	-1.3	4.0
SMILES	eIF4H inh	PABP polyA inh	MLLE-PAM2 inh	CendR NRP1 mod
CC(CS(=O)(=O)c1cccc2cccnc12)N1CCCCC1 (stereo unspecified)	53.1*	78.6*	30.6	-11.4
NS(=O)(=O)c1ccc(NC(=O)COC(=O)c2ccc3c(c2)OCCO3)cc1	+	61.2*	21.1	-10.0
O=C1/C(=C\c2ccco2)SC(=S)N1Cc1ccccc1	75.8*	37.6*	5.8	-19.8
Cc1nc(C)c(Oc2cccc(C(F)(F)F)c2)c(=O)[nH]1	-1.7	-1.1	15.6	-7.4
COc1ccc(/C=C2\SC(=O)N(CC(=O)Nc3ccc(F)cc3)C2=O)cc1O	3.1	-6.9	20.3	-11.8
CCOC(=O)[C@H]1[C@H]2COc3ccccc3[C@@H]2N2C(=O)c3cc(Cl)ccc3NC(=O)[C@@]12C	nt	nt	-8.8	23.3*
CC(=O)Nc1ccc(CNc2ncnc3ccc(-c4c(C)noc4C)cc23)cc1	nt	nt	8.4	35.6*
CC(C)c1cc(=O)oc2c3c4c(cc12)CCCN4CCC3	14.5	31.4	-8.1	-76.4
COc1ccccc1Nc1nc2cc(C)ccc2cc1C#N	2.6	15.5	-6.2	1.7
Cc1csc(N=Nc2ccc(N(C)C)cc2)[n+]1[O-]	nt	nt	-14.5	0.3
Cc1cccc(C)c1NC(=O)/C(C#N)=C/c1ccc(-c2ccc(C(=O)O)cc2)o1	6.6	16.8	13.2	-4.3
O=C1NC(c2ccccc2Br)=N/C1=C\c1ccco1	57.1*	47.3*	3.7	-13.3
COc1ccc([C@H]2CC(=O)C=C(c3cc(C(F)(F)F)cc(C(F)(F)F)c3)C2)cc1	nt	nt	7.2	0.6
COc1ccc(-c2[nH]ncc2CN(C)CCc2c(C)n[nH]c2C)c(F)c1	-0.5	-5.7	5.6	26.0*
CCc1ccc(-n2ccc(=O)c(C(=O)O)n2)cc1	9.8	13.9	3.7	13.6
COc1ccc(C(=O)NCc2cccs2)cc1S(=O)(=O)N1CCOCC1	-8.1	-7.1	2.2	3.4
CC1CCN(C(=O)c2[nH]cnc2C(=O)NCc2ccccc2)CC1	nt	nt	-4.9	20.2
O=C(COC(=O)c1ccc2c(c1)OCO2)Nc1nc(-c2ccccc2)cs1	1.7	61.0*	-2.0	12.4
COc1ccc(NC(=O)C2Cc3c(-c4cccc(F)c4)ccnc3O2)cc1OC (stereo unspecified)	nt	nt	11.3	-14.4
O=S(=O)(NC1CCCCC1N1CCN(c2ccc(F)cc2)CC1)c1ccccc1 (stereo unspecified)	10.5	3.3	-9.4	14.2
COC(=O)c1sccc1NC(=S)Nc1cc(C)cc(C)c1	0.2	-2.8	37.6*	6.5
COC(=O)c1sc(C(=O)OC)c(C(=O)OC)c1C(=O)OC	-4.7	-5.0	-7.3	-4.1
CCOC(=O)[C@]12CCC=C1N(Cc1ccc(Cl)cc1Cl)C(=O)[C@H](CC(=O)NCc1cccs1)C2	nt	nt	nt	13.6
CC(C)C[C@H](NC(=O)N1CC(=O)Nc2ccccc21)C(=O)N1CCC(C(=O)O)CC1	3.6	7.3	-7.7	10.1
O=C1CS/C(=N\N=C\c2ccco2)N1c1ccccc1	85.0*	31.5*	-23.5	-34.5
SMILES	eIF4H inh	PABP polyA inh	MLLE-PAM2 inh	CendR NRP1 mod
O=C(C[n+]1cccc2ccccc21)c1ccc(Cl)cc1	71.3	22.7*	-0.7	-31.4
N#CC1C(C#N)N2CCCN2C1c1ccc(Br)cc1 (stereo unspecified)	-2.6	4.3	-4.4	31.1*
Cn1ccsc1=NC(=O)c1ccc([N+](=O)[O-])o1	80.3*	44.8*	-3.8	1.6
COc1ccc(NC(=O)CN2CCC(NC(=O)c3ccco3)CC2)c([N+](=O)[O-])c1	-4.2	-11.8	-1.4	8.8
Cc1ccc(C(=O)Nc2nc3n(n2)C(c2ccccc2)CC(=O)N3)cc1 (stereo unspecified)	-3.3	1.2	-2.7	-0.3
CCn1c(C)c(C(C)=O)c(N2CCN(c3ccccn3)CC2)nc1=S	66.2*	67.2*	17.4	-4.2
COCCN1C(=O)CN(S(C)(=O)=O)CC1(C)C(=O)NCc1ccccc1 (stereo unspecified)	nt	nt	nt	8.8
Cc1ccc(-n2c(C)cc(C(=O)Cn3nc(C(=O)O)c4ccccc4c3=O)c2C)cc1	-7.2	-0.4	-4.2	-13.7
